Results published in PubChem BioAssay (EPA / NIEHS).
Inconclusive results are not listed. Calls of active or inactive are those of the source. The calls were made as follows, unless noted: active = hit-call score of the fitted dose curve at least 0.9, where 1 is the maximum; inconclusive = response in the unintended direction; inactive = score below 0.9.

What was measured:
[1] = molecular target: Hepatocyte nuclear factor 6 (Homo sapiens) (UniProt Q9UBC0); assay: ATG_HNF6_CIS: Attagene CIS-FACTORIAL HepG2 Assay for human Hepatocyte Nuclear Factor 6 (HNF6) (AID 2282952; active = hit-call score of the fitted dose curve at least 0.9, where 1 is the maximum; inactive = score below 0.9); settings: HepG2 Attagene cis-factorial HNF6 reporter transcription; actives raise or lower the signal
Summary of the method: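 Twenty-four-hour chemical treatment of reporter-transfected HepG2 cells precedes RNA isolation, DNase-treated reverse transcription and PCR of reporter sequences. Labelled fragments are sized by capillary electrophoresis and fitted bidirectionally versus DMSO.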

[2] = molecular target: Hepatocyte nuclear factor 4-alpha (Homo sapiens) (UniProt P41235); assay: ATG_HNF4a_TRANS: Attagene TRANS-FACTORIAL HepG2 Assay for human Hepatocyte Nuclear Factor 4 alpha (HNF4a) (AID 2282982); settings: HepG2 HNF4a transactivation reporter, mRNA readout
Summary of the method: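 Using HepG2 liver cells transfected with GAL4-UAS reporter units, chemical-induced mRNA increases were assessed after 24 hours. Fluorescent RT-PCR fragments were separated by capillary electrophoresis and compared with DMSO negative controls.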

[3] = ATG_M_32_TRANS: Attagene TRANS-FACTORIAL HepG2 Assay for M32 Transcription Factor (Internal Marker) (AID 2282984); settings: HepG2 Attagene TRANS M32 internal marker reporter;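 also: transcript level of a background control reporter unit measured by RT-PCR and capillary electrophoresis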
Summary of the method: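 Fluorescence-detected mRNA induction, HepG2 liver cells, 24 h after dosing. Multiple GAL4-UAS reporter units introduced by transient transfection; background-control endpoint analysed for gain of signal against DMSO.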

[4] = molecular target: Nuclear respiratory factor 1 (Homo sapiens) (UniProt Q16656); assay: ATG_NRF1_CIS: Attagene CIS-FACTORIAL HepG2 Assay for human Nuclear Respiratory Factor 1 (NRF1) Orphan Gene (AID 2282987; active = hit-call score of the fitted dose curve at least 0.9, where 1 is the maximum; inactive = score below 0.9); settings: HepG2 NRF1 cis-element reporter, Attagene multiplex; actives raise or lower the signal
Summary of the method: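 Endogenous NRF1-driven reporter transcription measured in transiently transfected human HepG2 liver cells. Readout: reporter mRNA by RT-PCR and capillary electrophoresis with fluorescence detection, 24 h post-dosing. Gain or loss of signal fitted relative to DMSO baseline.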

[5] = ATG_NF_kB_CIS: Attagene CIS-FACTORIAL HepG2 Assay for human Nuclear Factor Kappa B (NF-kB) (AID 2282991; active = hit-call score of the fitted dose curve at least 0.9, where 1 is the maximum; inactive = score below 0.9); settings: HepG2 Attagene cis-factorial NF-kB reporter mRNA; actives raise or lower the signal
Summary of the method: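 Read-out: reporter transcript levels quantified by RT-PCR plus capillary electrophoresis of 6-FAM-labelled, HpaI-cut fragments. Transfected HepG2 cells, 24 h compound exposure, endogenous NF-kB-driven cis element; gain or loss scored versus DMSO.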

[6] = molecular target: human Thyroid Receptor alpha (THRa1), THRA (gene 7067) (UniProt P10827); assay: ATG_THRa1_TRANS: Attagene TRANS-FACTORIAL HepG2 Assay for human Thyroid Receptor alpha (THRa1) (AID 2283014)
Summary of the method: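 Measured here is mRNA from a GAL4-UAS reporter in transfected HepG2 cells carrying a Gal4-fused receptor, 24 h post-dose. DMSO served as negative control and baseline.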

[7] = molecular target: Cellular tumor antigen p53 (Homo sapiens) (UniProt P04637); assay: TOX21_p53_BLA_p2_ratio: Tox21 HCT-116 p53 Agonism Beta-lactamase Assay, Ratio, Phase 2 (AID 2283592)
Summary of the method: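 DMSO-normalized, positive-direction endpoint derived from the 460 nm/530 nm FRET ratio in HCT116 p53 beta-lactamase reporter cells exposed 16 h at 37C and loaded with CCF4-AM for 2 h.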

[8] = molecular target: Cellular tumor antigen p53 (Homo sapiens) (UniProt P04637); assay: TOX21_p53_BLA_p3_ratio: Tox21 HCT-116 p53 Agonism Beta-lactamase Assay, Ratio, Phase 3 (AID 2283596)
Summary of the method: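 Cells were seeded at 4000/well, rested 5 h at 37C, then dosed with DMSO compound solutions (217-fold dilution) for 16 h. CCF4-AM substrate was loaded for 2 h at room temperature, and the 460/530 nm emission ratio was fitted for gain of signal versus DMSO.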

[9] = molecular target: Cellular tumor antigen p53 (Homo sapiens) (UniProt P04637); assay: TOX21_p53_BLA_p4_ratio: Tox21 HCT-116 p53 Agonism Beta-lactamase Assay, Ratio, Phase 4 (AID 2283601)
Summary of the method: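 HCT116 cells carrying an inducible beta-lactamase reporter were plated at 4000 cells/well, rested 5 h, then exposed to compounds in DMSO (217-fold dilution) for 16 h at 37C. CCF4-AM substrate was loaded 2 h at room temperature; 460/530 nm emission ratio scored gain-of-signal versus DMSO.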

[10] = molecular target: Hepatocyte nuclear factor 3-beta (Homo sapiens) (UniProt Q9Y261); assay: ATG_FoxA2_CIS: Attagene CIS-FACTORIAL HepG2 Assay for human Forkhead box A2 (FOXA2) (AID 2282942; active = hit-call score of the fitted dose curve at least 0.9, where 1 is the maximum; inactive = score below 0.9); settings: HepG2 cis-reporter transcription factor activity, 24 h; actives raise or lower the signal
Summary of the method: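 Readout: fluorescent reporter transcripts resolved by capillary electrophoresis after RT-PCR. Transiently transfected HepG2, 24 h compound exposure, endogenous TF activity at cis promoter elements. Gain or loss of signal fitted relative to DMSO.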

[11] = ATG_TGFb_CIS: Attagene CIS-FACTORIAL HepG2 Assay for human Transforming Growth Factor (TGF) (AID 2282967; active = hit-call score of the fitted dose curve at least 0.9, where 1 is the maximum; inactive = score below 0.9); settings: HepG2 Attagene CIS TGFb reporter, mRNA transcription; actives raise or lower the signal
Summary of the method: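 Transcript-level reporter readout: HepG2 transfectants, 24 h exposure, RNA to cDNA, reporter-specific PCR, fluorescent primer extension, capillary sizing against ROX standards. Gain- or loss-of-signal relative to DMSO.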

[12] = molecular target: Nuclear receptor subfamily 4 group A member 2 (Homo sapiens) (UniProt P43354); assay: ATG_NURR1_TRANS: Attagene TRANS-FACTORIAL HepG2 Assay for human Nuclear Receptor Related Protein 1 (NURR1) (AID 2282985); settings: HepG2 Attagene TRANS reporter, mRNA readout
Summary of the method: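 Chimeric NR-Gal4 proteins were expressed in human HepG2 cells bearing GAL4-UAS reporter units, and induced reporter mRNA was quantified 24 h post-dosing by RT-PCR and capillary electrophoresis.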

[13] = molecular target: Retinoic acid receptor RXR-alpha (Homo sapiens) (UniProt P19793); assay: ATG_RXRa_TRANS: Attagene TRANS-FACTORIAL HepG2 Assay for human Retinoid X Receptor alpha (RXRa) (AID 2283012)
Summary of the method: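 Read-out: fluorescent reporter-transcript fragments quantified by capillary electrophoresis after RT-PCR. Transiently transfected HepG2 cells carrying GAL4-UAS reporters and NR-GAL4 chimeras were exposed to chemical for 24 h; activity scored as increase over DMSO.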

[14] = TOX21_p53_BLA_p2_viability: Viability Assessment in the Tox21 HCT-116 p53 Agonism Beta-lactamase Assay, Phase 2 (AID 2283591);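 also: compound exposure lasted 16 h at 37 °C; actives lower the ATP signal meaning cytotoxicity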
Summary of the method: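 HCT-116 p53-bla cells (4000/well) rested 5 h at 37C, then received compounds in DMSO (217-fold dilution) for 16 h at 37C, 5% CO2. After the CCF4 read, CellTiter-Glo was added; ATP luminescence was read after 30 min at room temperature.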

[15] = TOX21_p53_BLA_p4_viability: Viability Assessment in the Tox21 HCT-116 p53 Agonism Beta-lactamase Assay, Phase 4 (AID 2283597);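 also: hits lower the luminescence signal meaning cytotoxicity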
Summary of the method: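 In this multiplexed secondary endpoint, HCT116 cells (4000 per well, compound at 5 h, 16 h treatment) received CellTiter-Glo after the beta-lactamase read. Luminescence after 30 min RT reflects ATP, and falling signal marks cytotoxicity.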

[16] = molecular target: Cellular tumor antigen p53 (Homo sapiens) (UniProt P04637); assay: TOX21_p53_BLA_p5_ratio: Tox21 HCT-116 p53 Agonism Beta-lactamase Assay, Ratio, Phase 5 (AID 2283599)
Summary of the method: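 HCT-116 cells carrying a p53-inducible beta-lactamase reporter were seeded at 4000 cells/well and dosed after 5 h with compound in DMSO (217-fold dilution). After 16 h at 37C, CCF4-AM substrate was added for 2 h, and the 460/530 nm emission ratio was scored as gain-of-signal versus DMSO.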

[17] = ATG_RORE_CIS: Attagene CIS-FACTORIAL HepG2 Assay for human RAR-related Orphan Receptor Element (RORE) (AID 2282959; active = hit-call score of the fitted dose curve at least 0.9, where 1 is the maximum; inactive = score below 0.9); settings: HepG2 Attagene cis-factorial RORE reporter, mRNA; actives raise or lower the signal
Summary of the method: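 Readout: fluorescent reporter mRNA by RT-PCR plus capillary electrophoresis, 24 h after dosing transfected HepG2 cells. Endogenous transcription factor activity on a cis promoter element is measured. Gain or loss of signal fitted against DMSO.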

[18] = ATG_GAL4_TRANS: Attagene TRANS-FACTORIAL HepG2 Assay for GAL4 (Internal Marker) (AID 2282976); settings: HepG2 Attagene TRANS GAL4 internal marker reporter
Summary of the method: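 Liver HepG2 line bearing multiplexed GAL4-UAS reporter constructs; 24 h chemical treatment. Transcripts were quantified as fluorescent fragments on capillary electrophoresis after RT-PCR and HpaI cut, with activity fitted upward from DMSO.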

[19] = molecular target: human Retinoid X Receptor beta (RXRb), RXRB (gene 6257) (UniProt P28702); assay: ATG_RXRb_TRANS: Attagene TRANS-FACTORIAL HepG2 Assay for human Retinoid X Receptor beta (RXRb) (AID 2283013)
Summary of the method: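 Read-out: reporter mRNA induction via RT-PCR plus capillary electrophoresis fluorescence, analysed as signal increase relative to DMSO. Cells were human HepG2, transiently transfected with GAL4-UAS reporter constructs and chimeric receptor-Gal4 fusions, dosed for 24 h.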

[20] = TOX21_p53_BLA_p5_viability: Viability Assessment in the Tox21 HCT-116 p53 Agonism Beta-lactamase Assay, Phase 5 (AID 2283600)
Summary of the method: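 Here cell health was gauged by ATP levels in wells holding 4000 cells, each treated 16 h with DMSO-delivered compounds at 217-fold dilution; reduced luminescence marked toxicity.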

Measured: AC50

Chain of Retinoic acid receptor RXR-alpha (Homo sapiens) (P19793 whole entry, looked up, the tested form may be a part): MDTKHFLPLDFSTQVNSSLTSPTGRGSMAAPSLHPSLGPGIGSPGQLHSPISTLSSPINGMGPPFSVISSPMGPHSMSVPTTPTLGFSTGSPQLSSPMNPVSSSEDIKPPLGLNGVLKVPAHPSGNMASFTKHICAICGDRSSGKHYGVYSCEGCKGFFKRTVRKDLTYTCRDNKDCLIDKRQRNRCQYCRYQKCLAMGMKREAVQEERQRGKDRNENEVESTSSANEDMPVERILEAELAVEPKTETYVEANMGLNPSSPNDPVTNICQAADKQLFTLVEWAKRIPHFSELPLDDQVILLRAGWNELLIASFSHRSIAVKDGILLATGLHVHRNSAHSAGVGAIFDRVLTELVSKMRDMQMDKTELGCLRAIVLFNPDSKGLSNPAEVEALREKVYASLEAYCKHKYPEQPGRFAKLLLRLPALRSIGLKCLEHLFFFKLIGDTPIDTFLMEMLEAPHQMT
Chain of Cellular tumor antigen p53 (Homo sapiens) (P04637 whole entry, looked up): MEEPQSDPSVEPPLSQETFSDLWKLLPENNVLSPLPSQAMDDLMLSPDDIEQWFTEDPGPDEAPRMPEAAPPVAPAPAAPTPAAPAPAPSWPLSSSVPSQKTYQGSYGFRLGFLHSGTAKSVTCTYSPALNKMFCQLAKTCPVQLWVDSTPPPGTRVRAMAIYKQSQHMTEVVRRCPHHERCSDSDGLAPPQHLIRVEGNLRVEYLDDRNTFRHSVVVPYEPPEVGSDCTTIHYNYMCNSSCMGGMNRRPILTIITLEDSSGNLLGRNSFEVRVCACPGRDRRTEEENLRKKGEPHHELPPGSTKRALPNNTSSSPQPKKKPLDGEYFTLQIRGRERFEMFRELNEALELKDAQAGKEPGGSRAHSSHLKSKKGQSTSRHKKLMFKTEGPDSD
Chain of Hepatocyte nuclear factor 3-beta (Homo sapiens) (Q9Y261 whole entry, looked up): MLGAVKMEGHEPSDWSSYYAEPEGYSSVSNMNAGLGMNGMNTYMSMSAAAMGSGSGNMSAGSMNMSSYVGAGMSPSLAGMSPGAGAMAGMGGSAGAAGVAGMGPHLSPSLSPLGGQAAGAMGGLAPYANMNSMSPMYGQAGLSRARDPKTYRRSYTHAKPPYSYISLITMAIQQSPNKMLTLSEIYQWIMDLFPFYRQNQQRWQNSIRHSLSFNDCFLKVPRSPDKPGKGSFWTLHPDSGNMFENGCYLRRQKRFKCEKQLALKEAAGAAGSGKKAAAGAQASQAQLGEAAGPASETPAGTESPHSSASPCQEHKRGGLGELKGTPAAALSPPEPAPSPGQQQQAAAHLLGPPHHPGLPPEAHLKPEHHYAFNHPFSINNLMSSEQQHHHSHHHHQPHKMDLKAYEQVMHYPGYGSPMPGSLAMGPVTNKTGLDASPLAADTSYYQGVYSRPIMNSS
Chain of human Retinoid X Receptor beta (RXRb), RXRB (gene 6257) (P28702 whole entry, looked up, the tested form may be a part): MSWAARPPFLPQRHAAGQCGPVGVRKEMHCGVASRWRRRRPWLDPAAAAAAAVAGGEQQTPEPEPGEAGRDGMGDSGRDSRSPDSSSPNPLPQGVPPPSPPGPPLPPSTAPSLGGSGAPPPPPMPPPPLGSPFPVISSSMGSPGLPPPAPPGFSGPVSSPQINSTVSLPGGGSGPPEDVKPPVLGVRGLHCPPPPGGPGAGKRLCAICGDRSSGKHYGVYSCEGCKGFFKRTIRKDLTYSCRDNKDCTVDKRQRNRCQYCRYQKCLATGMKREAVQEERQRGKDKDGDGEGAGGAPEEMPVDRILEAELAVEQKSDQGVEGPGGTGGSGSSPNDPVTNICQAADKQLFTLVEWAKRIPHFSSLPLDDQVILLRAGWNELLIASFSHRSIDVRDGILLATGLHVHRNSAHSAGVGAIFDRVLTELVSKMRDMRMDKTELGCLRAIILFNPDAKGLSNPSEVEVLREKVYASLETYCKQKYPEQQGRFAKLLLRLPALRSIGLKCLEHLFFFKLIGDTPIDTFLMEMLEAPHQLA
Chain of Hepatocyte nuclear factor 6 (Homo sapiens) (Q9UBC0 whole entry, looked up, the tested form may be a part): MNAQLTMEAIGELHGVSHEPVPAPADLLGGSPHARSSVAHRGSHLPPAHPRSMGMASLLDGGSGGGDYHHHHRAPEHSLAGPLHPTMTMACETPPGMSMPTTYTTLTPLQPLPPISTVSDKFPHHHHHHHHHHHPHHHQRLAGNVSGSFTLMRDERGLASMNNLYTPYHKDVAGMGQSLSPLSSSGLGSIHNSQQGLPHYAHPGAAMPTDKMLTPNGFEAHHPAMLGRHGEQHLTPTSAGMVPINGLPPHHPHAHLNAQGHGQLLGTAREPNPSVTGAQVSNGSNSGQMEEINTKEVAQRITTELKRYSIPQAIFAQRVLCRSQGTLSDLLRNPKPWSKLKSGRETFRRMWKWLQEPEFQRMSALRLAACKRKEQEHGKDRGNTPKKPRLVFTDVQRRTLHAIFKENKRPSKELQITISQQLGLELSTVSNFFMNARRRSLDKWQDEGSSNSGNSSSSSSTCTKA
Chain of Nuclear receptor subfamily 4 group A member 2 (Homo sapiens) (P43354 whole entry, looked up, the tested form may be a part): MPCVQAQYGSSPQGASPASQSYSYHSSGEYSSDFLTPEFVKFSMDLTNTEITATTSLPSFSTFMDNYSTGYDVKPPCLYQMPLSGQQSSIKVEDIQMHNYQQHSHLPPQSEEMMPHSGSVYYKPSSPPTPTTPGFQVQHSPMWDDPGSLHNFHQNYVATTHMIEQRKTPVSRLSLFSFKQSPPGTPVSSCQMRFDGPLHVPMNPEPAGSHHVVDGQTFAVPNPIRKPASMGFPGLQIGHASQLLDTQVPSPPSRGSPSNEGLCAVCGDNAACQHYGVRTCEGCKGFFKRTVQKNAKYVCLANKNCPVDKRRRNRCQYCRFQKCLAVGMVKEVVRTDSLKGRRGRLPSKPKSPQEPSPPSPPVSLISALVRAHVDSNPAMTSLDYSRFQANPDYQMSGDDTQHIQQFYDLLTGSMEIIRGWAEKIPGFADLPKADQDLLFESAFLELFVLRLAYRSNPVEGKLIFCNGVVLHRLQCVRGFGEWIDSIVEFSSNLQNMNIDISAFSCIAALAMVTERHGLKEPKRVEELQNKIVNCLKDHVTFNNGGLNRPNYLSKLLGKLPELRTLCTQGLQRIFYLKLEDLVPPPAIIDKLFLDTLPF
Chain of Nuclear respiratory factor 1 (Homo sapiens) (Q16656 whole entry, looked up): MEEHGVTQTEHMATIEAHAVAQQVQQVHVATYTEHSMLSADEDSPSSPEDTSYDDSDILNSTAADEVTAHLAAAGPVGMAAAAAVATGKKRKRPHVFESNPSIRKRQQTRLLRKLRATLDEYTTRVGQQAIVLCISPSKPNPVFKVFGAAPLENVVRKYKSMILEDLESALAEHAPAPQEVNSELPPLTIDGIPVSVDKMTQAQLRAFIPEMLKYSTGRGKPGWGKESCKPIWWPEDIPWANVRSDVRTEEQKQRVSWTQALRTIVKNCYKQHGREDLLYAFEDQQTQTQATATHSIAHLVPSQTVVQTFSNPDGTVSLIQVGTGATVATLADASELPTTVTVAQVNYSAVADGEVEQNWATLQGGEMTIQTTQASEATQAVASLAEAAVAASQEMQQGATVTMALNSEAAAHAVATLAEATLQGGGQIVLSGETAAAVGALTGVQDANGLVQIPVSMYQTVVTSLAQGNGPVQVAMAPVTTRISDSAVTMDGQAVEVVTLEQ
Chain of Hepatocyte nuclear factor 4-alpha (Homo sapiens) (P41235 whole entry, looked up, the tested form may be a part): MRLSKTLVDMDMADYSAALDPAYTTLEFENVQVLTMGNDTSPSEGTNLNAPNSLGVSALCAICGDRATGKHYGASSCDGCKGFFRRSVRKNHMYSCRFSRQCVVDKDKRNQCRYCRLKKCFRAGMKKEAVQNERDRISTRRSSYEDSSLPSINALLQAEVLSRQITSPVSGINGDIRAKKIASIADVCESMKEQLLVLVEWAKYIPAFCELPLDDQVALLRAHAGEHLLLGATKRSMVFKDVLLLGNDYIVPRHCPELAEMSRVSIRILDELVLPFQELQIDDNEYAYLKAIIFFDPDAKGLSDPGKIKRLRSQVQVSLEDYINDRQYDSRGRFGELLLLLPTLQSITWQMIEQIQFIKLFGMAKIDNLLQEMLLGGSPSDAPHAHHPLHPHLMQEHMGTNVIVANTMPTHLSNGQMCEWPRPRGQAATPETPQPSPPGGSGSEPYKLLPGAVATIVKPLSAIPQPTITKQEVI
Chain of human Thyroid Receptor alpha (THRa1), THRA (gene 7067) (P10827 whole entry, looked up, the tested form may be a part): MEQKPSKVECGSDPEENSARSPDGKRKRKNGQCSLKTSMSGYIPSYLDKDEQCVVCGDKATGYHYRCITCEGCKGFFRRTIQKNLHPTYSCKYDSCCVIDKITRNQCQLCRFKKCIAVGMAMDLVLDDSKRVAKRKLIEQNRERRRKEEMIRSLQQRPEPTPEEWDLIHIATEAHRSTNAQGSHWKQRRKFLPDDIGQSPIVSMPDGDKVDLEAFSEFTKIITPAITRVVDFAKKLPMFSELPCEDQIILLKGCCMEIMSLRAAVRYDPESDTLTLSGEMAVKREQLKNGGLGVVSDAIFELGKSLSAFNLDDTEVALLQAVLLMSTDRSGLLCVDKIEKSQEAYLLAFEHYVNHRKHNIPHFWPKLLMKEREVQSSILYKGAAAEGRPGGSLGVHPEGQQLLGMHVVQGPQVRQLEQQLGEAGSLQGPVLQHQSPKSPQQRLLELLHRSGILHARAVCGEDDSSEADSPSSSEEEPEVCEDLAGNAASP

O=C(C(=O)c1ccccc1)c1ccccc1
inactive: [1] | [2] | [3] | [4] | [5] | [6] | [7] | [8] | [9]

CCOC(=O)c1ccccc1
inactive: [10] | [1] | [11] | [3] | [12] | [13] | [14] | [7] | [8] | [15] | [16]

CC[N+](CC)(CC(=O)Nc1c(C)cccc1C)Cc1ccccc1 (tested in a mixture with another compound)
inactive: [10] | [1] | [17] | [11] | [18] | [2]

CC/C=C/CCO
not listed: [2] | [3] | [5] | [11] | [13] | [17]
inactive: all other assays above

C=C(C)C(=O)OCCCCCC
not listed: [8] | [10] | [11] | [17] | [19] | [20]
inactive: all other assays above

CC1=CCCC(C)(C)C12CCC(C)O2 (stereo not drawn)
not listed: [5] | [6] | [11] | [12] | [14]
inactive: all other assays above

Cc1ccccc1S(N)(=O)=O
not listed: [1] | [2] | [9] | [18]
inactive: all other assays above

CC(C)=CCOC(=O)c1ccccc1
not listed: [2] | [4] | [8] | [18]
inactive: all other assays above

O=S(=O)(O)c1cccc2ccccc12
inactive: [11] | [2] | [4] | [13] | [6] | [14] | [8] | [16] | [9]

O=C(O)c1ccccc1C(=O)O
not listed: [11]
inactive: all other assays above

OCCOCCOCCOCCOCCO
not listed: [2] | [4] | [5] | [10] | [13] | [19]
inactive: all other assays above

CN(C)N=Nc1ccccc1
not listed: [1] | [7] | [14] | [16]
inactive: all other assays above

C=CCOCC(CC)(CO)COCC=C
not listed: [2] | [3] | [4] | [9] | [12] | [13] | [16] | [18]
inactive: all other assays above

O=C(O)c1nc(Cl)c(Cl)c(Cl)c1Cl
inactive: [1] | [17] | [18] | [2] | [3] | [12] | [4] | [6]

CCO[Si](OCC)(OCC)c1ccccc1
not listed: [2] | [5] | [7] | [11] | [15]
inactive: all other assays above

NCc1ccccc1
not listed: [5] | [6] | [8] | [12] | [13] | [17] | [20]
inactive: all other assays above

CC(C)CC(=O)CC(C)C
not listed: [1] | [2] | [3] | [6] | [11] | [12] | [19]
inactive: all other assays above

CCCC(=O)OC
inactive: [10] | [1] | [17] | [11] | [12] | [4] | [7] | [8] | [16]

CCCCCCC(O)CCCCCCCCCCC(=O)OC (stereo not drawn)
active: [17] 21.8 µM | [19] 53.5 µM
not listed: [8] | [11] | [18]
inactive: all other assays above

Clc1ccc(Sc2cc(Cl)c(Cl)cc2Cl)cc1
active: [19] 7.54 µM
not listed: [1] | [3] | [5] | [6] | [10] | [14] | [16] | [18]
inactive: all other assays above

Clc1ccccn1
inactive: [1] | [18] | [2] | [3] | [4] | [5] | [6] | [7] | [16] | [20]
